Experimental data taken from PubChem BioAssay AID2013 (Sanford-Burnham Center for Chemical Genomics, 2009).
Among all 290,000 compounds or so, about 370 (0.13%) were called active. Only a selection was taken, and actives are over-represented in it overall. Potency and affinity values are given separately. Values without a mark were called inactive.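 Rule for the calls: active = spots per cell inhibited over 60%, with over 100 cells counted and total cytoplasm intensity under 500,000; inconclusive = wells with under 100 cells, flagged as likely toxic; inactive = the rest.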

These compounds were tested against G-protein coupled receptor 55 (Homo sapiens) (UniProt Q9Y2T6) (assay: inhibition of LPI-stimulated GPR55 beta-arrestin translocation – imaging, U2OS, beta-arrestin-GFP, LPI agonist, primary screen (AID 2013;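 note: U2OS cells stably carrying GPR55 and arrestin-GFP stimulated by 5 µM LPI near EC80; imaged beta-arrestin-GFP aggregate spots per cell after agonist stimulation; plate controls were LPI-stimulated DMSO wells for no effect and DMSO wells without LPI for full effect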)). Conditions: LPI antagonism, at 10 µM, stronger effect = higher value.
Chain of G-protein coupled receptor 55 (Homo sapiens) (Q9Y2T6 whole entry, looked up): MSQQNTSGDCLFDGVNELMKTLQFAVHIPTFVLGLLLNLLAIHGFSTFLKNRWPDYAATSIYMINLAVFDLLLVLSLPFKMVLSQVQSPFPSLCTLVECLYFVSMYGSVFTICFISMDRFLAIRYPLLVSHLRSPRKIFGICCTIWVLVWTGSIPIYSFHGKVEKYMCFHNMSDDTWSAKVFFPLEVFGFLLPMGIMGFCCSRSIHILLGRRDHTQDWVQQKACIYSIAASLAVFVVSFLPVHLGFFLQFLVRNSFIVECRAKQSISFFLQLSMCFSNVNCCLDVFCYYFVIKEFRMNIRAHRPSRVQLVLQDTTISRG

Compound	inhibition
Cc1ccc(/C=C2/N=C(c3ccccc3)NNC2=O)cc1	-5.1%
C/C(=C\c1ccccc1)C(=O)NCCCn1ccnc1	9.4%
CC(C)(C)c1csc(NC(=O)CSc2nc3ccccc3c(=O)[nH]2)n1	-12.6%
N#CC(C#N)=C1C=C2C=C(N3CCCCC3)CCC2CC1 (stereo not drawn)	3.1%
CC(c1ccccc1C(O)(c1ccccc1)c1ccccc1)N(C)C (stereo not drawn)	6.4%
CC(=O)N1CCOc2ccc(S(=O)(=O)Nc3ccc(Cl)cn3)cc21	-3.3%
Cn1cc([C@@H]2C[C@H]3CN(C4CCCC4)C(=O)[C@]34CCCN24)c(-c2ccccc2)n1	-0.1%
Cc1ccc(OCC(O)Cn2c(=N)n(Cc3ccccc3)c3ccccc32)cc1 (stereo not drawn)	13.1%
COc1ccccc1N1CCN(C(=O)NC23CC4CC(CC(C4)C2)C3)CC1	6.5%
Cc1cccc2c1CC(C)(C)NC2=C(C#N)C#N	5%
CC(=O)O[C@@H]1[C@H]2[C@@H](C[C@@H](C)[C@@H]3C=CC(=O)[C@@]13C)OC(=O)[C@@H]2C	-2%
CCN1C(=O)C(O)(CC(=O)c2ccccn2)c2ccccc21 (stereo not drawn)	12%
CSc1ccccc1C(=O)NCc1cccnc1	-2.4%
CC1(C)CC(=O)C(CC(=O)Nc2ccc(S(N)(=O)=O)cc2)=C(O)C1	2.1%
CCOc1ccccc1NC(=O)Nc1ccc(Br)cn1	13.3%
Cc1c(CCOC(=O)CC23CC4CC(CC(C4)C2)C3)sc[n+]1CC(=O)c1ccc(Br)cc1	58.4%
Cc1c(CCOC(=O)c2ccccc2)sc[n+]1CC(=O)c1ccc(Br)cc1	-14%
CC(=O)N(C1CC(C)C(C#N)(C#N)C1(C#N)C#N)N(C)C (stereo not drawn)	7.5%
CCc1cc2c(=O)c(-c3ccc4c(c3)OCCO4)coc2cc1OS(C)(=O)=O	8%
COc1ccc(/C=C(\C#N)C(=O)OCC(=O)Nc2ccc(-c3nc4ccc(C)cc4s3)cc2)cc1	-6.4%

Compound	inhibition
N#CC1=C2N=C(N)c3ccccc3N2C2=C(C(=O)CCC2)C1c1ccc(F)cc1 (stereo not drawn)	13.1%
O=S(=O)(Nc1ccc(Cc2ccncc2)cc1)c1ccc(Br)cc1	2.9%
CCOC(=O)c1c(NC(=O)C2=C(C)NC(=S)NC2c2ccccc2C(F)(F)F)sc(C)c1C (stereo not drawn)	5.6%
Cc1ccc(-c2ccnc3cc(C)nn23)cc1	13.3%
COc1ccc2[nH]cc(C(O)CN3CCC(C(N)=O)CC3)c2c1 (stereo not drawn)	28.7%
N#CCc1c(C#N)c(N)nc(Nc2ccccc2)c1C#N	1.4%
O=C(CNC(=S)N(Cc1ccc(F)cc1)C1CCCCC1)NCCN1CCOCC1	12.3%
CCn1c(SCc2nc3cc(OC)c(OC)cc3c(=O)[nH]2)nnc1-c1ccncc1	-12.8%
O=S(=O)(c1ccc(F)cc1)N1CCc2ccccc21	9.6%
COc1ccc(CCNC(=O)C/C(C)=N/NC(=O)c2ccc([N+](=O)[O-])cc2Cl)cc1OC	5.9%
COc1ccc(C(CCNC(C)c2ccccc2)c2ccc(F)cc2)cc1 (stereo not drawn)	29.1%
COc1ccc(C)cc1Nc1n[n+](-c2ccccc2)c(-c2ccc(C(=O)O)cc2)s1	4.6%
CNC(=O)c1ncoc1-c1ccc(Cl)cc1	12.3%
O=[N+]([O-])c1c(Nc2ccccn2)cc(Cl)c2nonc12	4.7%
CSc1nc2ccc(S(=O)(=O)N3CCCCC3)cc2s1	10.7%
O=C(O)CNS(=O)(=O)c1ccc(F)cc1	0.5%
CCCC(=O)Nc1nc(C)c(C(C)=O)s1	-16%
COc1ccc(/C=C2\SC(=O)N(CC(=O)NC3C=CS(=O)(=O)C3)C2=O)cc1 (stereo not drawn)	14.8%
CCOC(=O)c1c(CN(C)C)n(-c2ccc(C)cc2)c2cc(Br)c(O)cc12	-0.7%
O=C(Nc1cccc(F)c1)NC1CCN(Cc2ccccc2)CC1	6%

Compound	inhibition
CCN1C(=O)N(CC)C(O)(c2ccccc2)C1(O)c1ccccc1 (stereo not drawn)	14.2%
Cc1[nH]c(C)c(S(=O)(=O)N2CCCCC2)c1C(=O)N1CCCCC1	29.6%
Cc1cc(C)c(Nc2cc(S(=O)(=O)O)c(N)c3c2C(=O)c2ccccc2C3=O)c(C)c1	66.8% (active)
Cc1ccc(Cc2cnc(N3C(=N)SC(C)C3=O)s2)cc1 (stereo not drawn)	16.2%
CCCN1Cc2cccc(C(=O)N3CCN(c4ccc(F)cc4)CC3)c2C1=O	2.2%
CCc1nnc(NS(=O)(=O)c2ccc(NC(=O)/C=C/C(=O)O)cc2)s1	6.6%
O=C(Cn1cnc2ccccc2c1=O)Nc1cccc(-c2nnc3n2CCCCC3)c1	-5.4%
CCc1ccccc1NS(=O)(=O)c1c(C(=O)N2CCCCCC2)c(C)n(C)c1C	3.1%
S=C1Cc2ccccc2N1	-4.5%
CCOc1ccc2oc(C(=O)NCC(C)(C)CN(C)C)c(C)c2c1	13%
CCN(CC)CCNC(=O)c1cc2c(s1)-c1ccccc1SC2	15.9%
CCCc1nnc2n1N=C(c1ccc(-c3cc(Cl)ccc3Cl)o1)CS2	-0.8%
C=C1C(=O)O[C@H]2C[C@]3(C)C([C@@H](OC(=O)/C(C)=C/C)[C@H]12)[C@](C)(O)CC[C@H]3O (stereo partly drawn)	10.2%
CC(C)(C)N(Cc1cc2ccccc2[nH]c1=O)C(=O)c1cccc([N+](=O)[O-])c1	-1.2%
COc1ccc2cc(C(=O)CS(=O)(=O)c3ccccc3)c(=O)oc2c1	-4.7%
COC(=O)C1=C(C)NC(=O)CC1c1cccc(Cl)c1Cl (stereo not drawn)	10%
Cc1sc(NC(=O)c2cc(-c3ccc(Cl)cc3)nc3ccccc23)c(C(N)=O)c1C	28.7%
C[C@@H]1C[C@@H]2OC(=O)[C@]3(C)[C@H]2[C@@H](OC3(C)O)[C@]2(C)C(=O)C=C[C@H]12 (stereo partly drawn)	6.3%
